These results are taken from ChEMBL document CHEMBL1961873, “Compounds: GSK PKIS; Assays: Nanosyn kinase panel” (2012).

For assay [1], the target named is Sphingosine kinase 1 (Homo sapiens) (UniProt Q9NYA1). Particulars: at 1 µM.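 Further: mean SPHK1 inhibition value reported from the GSK PKIS kinase panel screen.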
For assay [2], the target named is T1, Sphingosine kinase 2 (Homo sapiens) (UniProt Q9NRA0).
T1 sequence (whole entry): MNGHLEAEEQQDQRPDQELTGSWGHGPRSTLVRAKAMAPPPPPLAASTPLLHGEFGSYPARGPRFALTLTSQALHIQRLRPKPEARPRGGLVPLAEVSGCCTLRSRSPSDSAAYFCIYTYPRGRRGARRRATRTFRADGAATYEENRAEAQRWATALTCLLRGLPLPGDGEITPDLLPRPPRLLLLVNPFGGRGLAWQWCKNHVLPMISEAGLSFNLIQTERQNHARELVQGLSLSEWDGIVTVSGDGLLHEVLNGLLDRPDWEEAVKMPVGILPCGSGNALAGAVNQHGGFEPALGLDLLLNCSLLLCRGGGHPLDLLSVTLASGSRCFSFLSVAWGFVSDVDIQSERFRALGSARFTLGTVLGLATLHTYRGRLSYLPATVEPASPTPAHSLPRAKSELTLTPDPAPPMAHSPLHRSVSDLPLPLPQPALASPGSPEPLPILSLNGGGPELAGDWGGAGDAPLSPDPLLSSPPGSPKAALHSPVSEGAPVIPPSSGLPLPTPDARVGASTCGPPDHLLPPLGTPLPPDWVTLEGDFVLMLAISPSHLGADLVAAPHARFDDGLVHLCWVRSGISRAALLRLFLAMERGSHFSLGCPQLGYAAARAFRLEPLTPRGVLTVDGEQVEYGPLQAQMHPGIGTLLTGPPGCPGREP
Particulars: at 0.1 µM.

For assay [3], the target named is T1, Sphingosine kinase 2 (Homo sapiens). Particulars: at 1 µM.
Assay [4] has as its target Casein kinase II subunit alpha (Homo sapiens) (UniProt P68400). Particulars: at 0.1 µM.
Assay [5] shares this target. Particulars: at 1 µM.
Assay [6] has as its target T2, Inhibitor of nuclear factor kappa-B kinase subunit alpha (Homo sapiens) (UniProt O15111).
T2 sequence (whole entry): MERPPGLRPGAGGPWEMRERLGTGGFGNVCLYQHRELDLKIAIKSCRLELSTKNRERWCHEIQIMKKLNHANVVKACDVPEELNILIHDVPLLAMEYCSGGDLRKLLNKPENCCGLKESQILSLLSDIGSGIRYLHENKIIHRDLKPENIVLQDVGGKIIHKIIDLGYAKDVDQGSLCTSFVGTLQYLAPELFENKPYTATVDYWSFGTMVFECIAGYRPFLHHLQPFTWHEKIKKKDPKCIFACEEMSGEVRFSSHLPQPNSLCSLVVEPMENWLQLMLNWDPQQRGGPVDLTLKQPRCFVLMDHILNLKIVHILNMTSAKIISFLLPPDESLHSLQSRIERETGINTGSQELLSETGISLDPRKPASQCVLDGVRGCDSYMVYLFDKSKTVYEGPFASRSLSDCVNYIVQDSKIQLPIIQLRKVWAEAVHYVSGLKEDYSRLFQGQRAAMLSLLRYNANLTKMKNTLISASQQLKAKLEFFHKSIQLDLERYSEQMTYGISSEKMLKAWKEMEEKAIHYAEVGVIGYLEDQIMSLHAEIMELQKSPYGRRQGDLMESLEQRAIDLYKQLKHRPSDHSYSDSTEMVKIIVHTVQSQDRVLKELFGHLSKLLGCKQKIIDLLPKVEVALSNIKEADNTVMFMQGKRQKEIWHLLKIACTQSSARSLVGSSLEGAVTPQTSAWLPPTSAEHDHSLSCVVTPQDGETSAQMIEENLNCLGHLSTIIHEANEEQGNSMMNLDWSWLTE
Particulars: at 0.1 µM.

In assay [7] the target is T2, Inhibitor of nuclear factor kappa-B kinase subunit alpha (Homo sapiens). To be noted: at 1 µM.
The target in assay [8] is T3, Inhibitor of nuclear factor kappa-B kinase subunit beta (Homo sapiens) (UniProt O14920).
T3 sequence (whole entry): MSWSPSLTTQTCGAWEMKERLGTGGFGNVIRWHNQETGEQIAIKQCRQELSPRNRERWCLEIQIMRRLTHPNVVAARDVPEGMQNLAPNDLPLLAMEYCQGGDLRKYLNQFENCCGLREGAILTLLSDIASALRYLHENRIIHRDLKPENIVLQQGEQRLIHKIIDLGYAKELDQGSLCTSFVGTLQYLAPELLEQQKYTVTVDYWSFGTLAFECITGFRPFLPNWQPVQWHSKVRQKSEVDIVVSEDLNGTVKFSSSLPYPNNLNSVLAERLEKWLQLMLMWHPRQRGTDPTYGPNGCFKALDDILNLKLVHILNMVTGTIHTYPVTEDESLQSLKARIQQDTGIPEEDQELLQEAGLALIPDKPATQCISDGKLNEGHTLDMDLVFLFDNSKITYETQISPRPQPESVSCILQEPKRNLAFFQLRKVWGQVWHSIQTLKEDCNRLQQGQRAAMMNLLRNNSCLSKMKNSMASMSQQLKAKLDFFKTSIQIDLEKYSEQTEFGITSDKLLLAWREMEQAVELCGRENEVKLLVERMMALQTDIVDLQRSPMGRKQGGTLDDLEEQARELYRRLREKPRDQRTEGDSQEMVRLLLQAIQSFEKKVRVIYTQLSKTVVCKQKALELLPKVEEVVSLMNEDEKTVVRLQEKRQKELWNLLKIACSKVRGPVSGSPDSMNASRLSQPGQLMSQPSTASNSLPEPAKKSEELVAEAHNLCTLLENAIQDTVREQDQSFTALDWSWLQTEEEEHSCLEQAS
To be noted: at 0.1 µM.

Assay [9] deals with T3, Inhibitor of nuclear factor kappa-B kinase subunit beta (Homo sapiens). To be noted: at 1 µM.
The target of assay [10] is T4, Inhibitor of nuclear factor kappa-B kinase subunit epsilon (Homo sapiens) (UniProt Q14164).
T4 sequence (whole entry): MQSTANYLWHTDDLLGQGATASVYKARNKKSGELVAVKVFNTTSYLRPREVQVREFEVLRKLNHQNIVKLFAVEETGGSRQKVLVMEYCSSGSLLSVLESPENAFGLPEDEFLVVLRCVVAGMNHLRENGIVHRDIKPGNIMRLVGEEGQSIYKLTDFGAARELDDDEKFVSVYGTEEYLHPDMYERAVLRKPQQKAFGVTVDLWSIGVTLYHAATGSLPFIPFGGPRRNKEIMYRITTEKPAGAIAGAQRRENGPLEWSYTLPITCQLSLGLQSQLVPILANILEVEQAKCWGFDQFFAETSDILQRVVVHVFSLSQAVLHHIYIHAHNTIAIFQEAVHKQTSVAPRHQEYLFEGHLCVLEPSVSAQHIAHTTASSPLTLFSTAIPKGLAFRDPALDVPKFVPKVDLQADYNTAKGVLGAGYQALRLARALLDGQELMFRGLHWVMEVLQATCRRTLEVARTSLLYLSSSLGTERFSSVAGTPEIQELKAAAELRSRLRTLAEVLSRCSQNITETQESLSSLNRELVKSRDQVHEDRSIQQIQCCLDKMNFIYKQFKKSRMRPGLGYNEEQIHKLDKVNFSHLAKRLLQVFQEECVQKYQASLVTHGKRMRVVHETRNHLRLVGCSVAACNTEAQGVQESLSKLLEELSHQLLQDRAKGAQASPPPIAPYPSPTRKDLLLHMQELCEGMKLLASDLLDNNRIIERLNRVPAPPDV
To be noted: at 0.1 µM.

In assay [11] the target is T4, Inhibitor of nuclear factor kappa-B kinase subunit epsilon (Homo sapiens). Particulars: at 1 µM.
Assay [12] concerns the target T5, Serine/threonine-protein kinase Nek1 (Homo sapiens) (UniProt Q96PY6).
T5 sequence (whole entry): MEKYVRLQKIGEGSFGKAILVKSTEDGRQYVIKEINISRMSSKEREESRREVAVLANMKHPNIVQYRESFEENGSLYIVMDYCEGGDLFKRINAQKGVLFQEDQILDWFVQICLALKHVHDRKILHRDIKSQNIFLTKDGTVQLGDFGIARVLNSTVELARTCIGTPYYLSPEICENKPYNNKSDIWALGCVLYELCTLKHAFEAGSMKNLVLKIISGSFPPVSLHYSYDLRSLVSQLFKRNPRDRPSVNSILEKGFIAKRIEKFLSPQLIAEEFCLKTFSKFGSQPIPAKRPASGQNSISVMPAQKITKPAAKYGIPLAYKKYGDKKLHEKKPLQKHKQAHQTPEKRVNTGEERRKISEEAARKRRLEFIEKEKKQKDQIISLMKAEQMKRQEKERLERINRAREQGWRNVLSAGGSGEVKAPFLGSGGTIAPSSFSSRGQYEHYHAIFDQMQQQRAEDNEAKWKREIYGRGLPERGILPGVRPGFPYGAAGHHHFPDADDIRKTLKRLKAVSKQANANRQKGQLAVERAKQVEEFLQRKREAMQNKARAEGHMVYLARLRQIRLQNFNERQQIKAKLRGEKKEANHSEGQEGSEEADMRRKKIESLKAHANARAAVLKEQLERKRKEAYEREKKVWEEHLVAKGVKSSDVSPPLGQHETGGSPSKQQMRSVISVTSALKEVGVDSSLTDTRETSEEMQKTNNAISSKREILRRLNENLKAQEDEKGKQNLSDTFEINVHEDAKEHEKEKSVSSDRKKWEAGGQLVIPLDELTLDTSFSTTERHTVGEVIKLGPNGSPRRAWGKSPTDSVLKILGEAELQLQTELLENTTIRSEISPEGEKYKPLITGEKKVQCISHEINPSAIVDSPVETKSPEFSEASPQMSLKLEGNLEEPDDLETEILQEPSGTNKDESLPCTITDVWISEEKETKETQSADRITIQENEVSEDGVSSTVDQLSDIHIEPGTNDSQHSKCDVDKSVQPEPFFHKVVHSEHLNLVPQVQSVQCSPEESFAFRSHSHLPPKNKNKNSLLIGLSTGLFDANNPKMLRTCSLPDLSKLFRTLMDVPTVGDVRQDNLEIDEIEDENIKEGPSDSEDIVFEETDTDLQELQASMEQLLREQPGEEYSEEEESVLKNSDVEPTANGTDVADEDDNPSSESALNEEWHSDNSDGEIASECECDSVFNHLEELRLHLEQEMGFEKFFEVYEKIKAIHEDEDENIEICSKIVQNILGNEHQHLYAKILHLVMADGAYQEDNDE
To be noted: at 0.1 µM.

The target in assay [13] is T5, Serine/threonine-protein kinase Nek1 (Homo sapiens). Particulars: at 1 µM.
In assay [14] the target is T6, Serine/threonine-protein kinase Nek2 (Homo sapiens) (UniProt P51955).
T6 sequence (whole entry): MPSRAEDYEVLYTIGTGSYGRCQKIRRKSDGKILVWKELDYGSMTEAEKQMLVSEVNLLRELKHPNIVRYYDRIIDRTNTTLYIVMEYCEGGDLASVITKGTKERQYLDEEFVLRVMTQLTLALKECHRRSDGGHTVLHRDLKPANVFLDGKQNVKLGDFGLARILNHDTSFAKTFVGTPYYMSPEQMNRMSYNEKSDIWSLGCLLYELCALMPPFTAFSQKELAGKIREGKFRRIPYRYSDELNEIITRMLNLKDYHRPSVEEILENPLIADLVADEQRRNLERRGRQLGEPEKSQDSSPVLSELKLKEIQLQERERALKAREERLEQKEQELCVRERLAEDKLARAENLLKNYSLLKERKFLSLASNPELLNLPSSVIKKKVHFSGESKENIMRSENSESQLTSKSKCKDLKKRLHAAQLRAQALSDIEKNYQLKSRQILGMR
Particulars: at 0.1 µM.

The target of assay [15] is T6, Serine/threonine-protein kinase Nek2 (Homo sapiens). Particulars: at 1 µM.
Assay [16] addresses Serine/threonine-protein kinase Nek6 (Homo sapiens) (UniProt Q9HC98). To be noted: at 0.1 µM.
For assay [17] the target is unchanged. To be noted: at 1 µM.
Assay [18] has as its target Serine/threonine-protein kinase Nek7 (Homo sapiens) (UniProt Q8TDX7). Particulars: at 0.1 µM.
For assay [19] the target is unchanged. Particulars: at 1 µM.
In assay [20] the target is T7, Serine/threonine-protein kinase Nek9 (Homo sapiens) (UniProt Q8TD19).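 Further: reported value is the mean percent inhibition of NEK9.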
T7 sequence (whole entry): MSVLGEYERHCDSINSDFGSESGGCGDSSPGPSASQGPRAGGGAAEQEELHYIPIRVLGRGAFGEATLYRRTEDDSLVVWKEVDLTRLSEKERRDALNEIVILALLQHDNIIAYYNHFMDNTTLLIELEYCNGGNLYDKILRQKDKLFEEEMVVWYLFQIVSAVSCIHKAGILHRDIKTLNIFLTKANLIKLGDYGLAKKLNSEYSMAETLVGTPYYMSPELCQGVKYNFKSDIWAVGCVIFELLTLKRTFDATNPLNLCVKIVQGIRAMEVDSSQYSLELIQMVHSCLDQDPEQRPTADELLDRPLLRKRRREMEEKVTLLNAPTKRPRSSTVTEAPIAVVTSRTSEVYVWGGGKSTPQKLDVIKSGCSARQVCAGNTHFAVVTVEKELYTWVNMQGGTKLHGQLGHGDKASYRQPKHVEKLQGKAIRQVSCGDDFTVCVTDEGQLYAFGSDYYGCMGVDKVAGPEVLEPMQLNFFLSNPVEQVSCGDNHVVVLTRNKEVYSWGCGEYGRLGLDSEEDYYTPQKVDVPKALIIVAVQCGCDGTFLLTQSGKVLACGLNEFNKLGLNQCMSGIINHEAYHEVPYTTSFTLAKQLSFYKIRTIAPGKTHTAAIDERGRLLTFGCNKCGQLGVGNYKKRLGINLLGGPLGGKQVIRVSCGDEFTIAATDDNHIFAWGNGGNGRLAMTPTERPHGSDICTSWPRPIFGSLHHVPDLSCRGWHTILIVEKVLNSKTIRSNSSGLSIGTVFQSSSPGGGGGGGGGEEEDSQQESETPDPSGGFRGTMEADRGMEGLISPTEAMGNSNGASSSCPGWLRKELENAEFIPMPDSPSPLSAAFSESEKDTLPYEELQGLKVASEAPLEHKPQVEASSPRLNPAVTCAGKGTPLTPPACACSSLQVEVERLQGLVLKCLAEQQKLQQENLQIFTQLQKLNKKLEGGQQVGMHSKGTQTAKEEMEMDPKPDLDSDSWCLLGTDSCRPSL
Particulars: at 0.1 µM.

Structures are written as SMILES.

Chain of Casein kinase II subunit alpha (Homo sapiens) (P68400 whole entry, looked up): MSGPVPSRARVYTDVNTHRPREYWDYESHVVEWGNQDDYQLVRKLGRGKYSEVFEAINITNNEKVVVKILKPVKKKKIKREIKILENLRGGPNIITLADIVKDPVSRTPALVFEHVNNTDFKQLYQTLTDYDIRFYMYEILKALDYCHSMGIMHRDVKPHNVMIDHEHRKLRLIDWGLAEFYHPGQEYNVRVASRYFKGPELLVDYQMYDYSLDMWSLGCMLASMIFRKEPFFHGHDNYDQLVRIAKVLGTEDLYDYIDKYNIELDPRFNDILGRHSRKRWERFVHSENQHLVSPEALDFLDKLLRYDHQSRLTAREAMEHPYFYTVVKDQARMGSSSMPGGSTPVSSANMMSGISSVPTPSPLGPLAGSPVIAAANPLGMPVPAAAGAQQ
Chain of Serine/threonine-protein kinase Nek7 (Homo sapiens) (Q8TDX7 whole entry, looked up): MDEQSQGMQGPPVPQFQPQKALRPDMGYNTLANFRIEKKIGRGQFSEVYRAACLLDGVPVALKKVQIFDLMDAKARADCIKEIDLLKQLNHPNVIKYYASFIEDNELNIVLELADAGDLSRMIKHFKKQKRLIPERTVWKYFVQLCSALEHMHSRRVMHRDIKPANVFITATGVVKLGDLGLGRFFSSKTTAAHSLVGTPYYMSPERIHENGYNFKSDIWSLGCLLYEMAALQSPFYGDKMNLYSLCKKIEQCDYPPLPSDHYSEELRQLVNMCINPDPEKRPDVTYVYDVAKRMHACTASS
Chain of Serine/threonine-protein kinase Nek6 (Homo sapiens) (Q9HC98 whole entry): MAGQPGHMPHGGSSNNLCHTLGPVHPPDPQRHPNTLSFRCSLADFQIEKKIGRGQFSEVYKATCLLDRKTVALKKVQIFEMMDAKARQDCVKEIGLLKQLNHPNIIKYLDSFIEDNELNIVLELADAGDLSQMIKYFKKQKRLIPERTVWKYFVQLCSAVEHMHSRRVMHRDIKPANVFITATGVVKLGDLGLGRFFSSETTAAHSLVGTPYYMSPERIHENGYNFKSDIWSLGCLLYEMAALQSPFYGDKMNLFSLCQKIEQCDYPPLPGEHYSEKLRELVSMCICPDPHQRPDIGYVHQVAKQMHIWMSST
Chain of Sphingosine kinase 1 (Homo sapiens) (Q9NYA1 whole entry): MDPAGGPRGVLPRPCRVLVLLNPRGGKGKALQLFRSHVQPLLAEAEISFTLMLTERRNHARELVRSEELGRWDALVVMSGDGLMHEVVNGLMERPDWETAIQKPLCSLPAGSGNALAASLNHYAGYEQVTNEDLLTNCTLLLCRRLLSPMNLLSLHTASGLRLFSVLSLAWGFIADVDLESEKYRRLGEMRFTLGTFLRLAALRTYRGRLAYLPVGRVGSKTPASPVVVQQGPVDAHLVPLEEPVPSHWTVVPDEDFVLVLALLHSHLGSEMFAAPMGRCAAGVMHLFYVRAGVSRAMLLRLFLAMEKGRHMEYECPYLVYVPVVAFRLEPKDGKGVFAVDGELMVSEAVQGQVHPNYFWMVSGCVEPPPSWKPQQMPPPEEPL

Regarding `CCn1c(-c2nonc2N)nc2c(C#CC(C)(C)O)ncc(OC[C@@H]3CCCN3)c21`, the inhibition was 1.85% in assay [1]; 1.65% in assay [2]; 0% in assay [3]; 13.9% in assay [4]; -1.67% in assay [5]; 7.49% in assay [6]. Besides, the inhibition was -0.05% in assay [7]; 4.75% in [8]; 4.4% in [9]; 89.6% in [10]; 98.7% in assay [11]; 0.01% in assay [12]. Further, the inhibition in assay [13] is 0.55%; in assay [14], 0.12%; in [15], 0.91%; in [16], 1.04%; in [17], 0.79%; in assay [18], -0.99%. The inhibition in assay [19] was -0.58%; in assay [20], -1.1%.

By inhibition is commonly meant the relative decrease from the control value, in per cent.
